Here are results for eight compounds from PubChem BioAssay (Tox21).

Records with an inconclusive call do not appear. A structure can be active in one record and inactive in another. Activity calls are given as the source filed them. Unless noted, the call rests on the fitted dose curve.

Test [1] in a line: Nuclear factor erythroid 2-related factor 2/antioxidant responsive element (Nrf2/ARE) small molecule agonists: qHTS cell viability counter screen in human keratinocytes (AID 1919968; active means well fitted curve in the direction sought with a large enough effect in the repeat runs; an effect the other way counts as inactive or inconclusive; further: nearly all actives have a fitted effect of over 55% in size). The method in brief: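 Seed 1,500 KeratinoSens cells per well, then incubate 5 h at 37 C/5% CO2. Add compounds in DMSO and incubate 23 h. Add CellTiter-Fluor, wait 1 h and read fluorescence.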
In test [2] the target is Gonadotropin-releasing hormone receptor (Homo sapiens) (UniProt P30968). Description: Human gonadotropin-releasing hormone receptor (GnRHR) small molecule agonists, calcium flux assay in GnRHR-HEK293 cells (AID 1920063). Further: nearly all actives have a fitted effect of over 35% in size. The gist of the method:
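Cells: HEK293 stably expressing human GnRHR. Steps: overnight (18 h) culture, 1 h calcium dye loading at 37 C, compound addition, kinetic fluorescence read at 480/540 nm. Each compound tested at 15 concentrations in triplicate.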

Test [3] concerns the target KiSS-1 receptor (Homo sapiens) (UniProt Q969F8). The test is described as follows: Human kisspeptin (KISS1R) small molecule agonists, calcium flux assay in KISS1R-HEK293 cells (AID 1920064; active means well fitted curve in the direction sought with a large enough effect in the repeat runs; an effect the other way counts as inactive or inconclusive). The gist of the method: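 Cells plated and incubated 18 h; dye added, 1 h at 37 C; compounds in DMSO pinned in; signal read at 480/540 nm every second for 3 min. Each compound tested at 15 concentrations in triplicate.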
For orientation: Calcium assays in cells follow changes in intracellular calcium, usually with a dye or a luminescent sensor.

A short description of test [4]: G protein-coupled receptor (GPCR) small molecule agonists, calcium flux assay: HEK293 wild type cell line counter screen (AID 1920065). The gist of the method:
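Counter-screen of the Tox21 10K library for non-specific calcium release: dye-loaded cells received compounds in DMSO and were monitored by kinetic fluorescence (480/540 nm, 3 min). Fifteen concentrations, run in triplicate.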

Test [5] in a line: p53 small molecule agonists, cell-based qHTS assay with rat liver microsomes (AID 1963578). The method in brief:
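p53RE-bla cells were exposed to compounds together with rat liver microsomes (0.5 mg/mL final) and NADPH (0.5 mg/mL final) for 16 h at 37 C, then read by LiveBLAzer beta-lactamase fluorescence after 2 h at room temperature.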

The nature of test [6]: p53 small molecule agonists, cell-based qHTS assay with human liver microsomes: qHTS cell viability counter screen (AID 1963579). Further: nearly all actives have a fitted effect of over 45% in size. The gist of the method: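 p53RE-bla cells (4,000/well) were pre-incubated 5 h at 37 C, then given compounds in DMSO plus human liver microsomes (0.5 mg/mL final) and NADPH (0.5 mg/mL final) for 16 h at 37 C. Viability was read by CellTiter-Glo luminescence.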
(In general: Quantitative high-throughput screening tests each substance at several concentrations.)

Test [7] in a line: p53 small molecule agonists, cell-based qHTS assay with rat liver microsomes: qHTS cell viability counter screen (AID 1963580). Further: nearly all actives have a fitted effect of over 45% in size. The method in brief:
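HCT-116 p53RE-bla, 4,000 cells/well, 5 h pre-incubation; cpd + rat liver microsomes 0.5 mg/mL + NADPH 0.5 mg/mL (final); 16 h, 37 C; CellTiter-Glo, 30 min RT; luminescence.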

Test [8] can be described thus: p53 small molecule agonists, cell-based qHTS assay: qHTS cell viability counter screen (AID 1963581). Further: nearly all actives have a fitted effect of over 45% in size. The gist of the method: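 Cells: HCT-116 with p53 response element-driven beta-lactamase. Treatment: 16 h, 37 C, compounds in DMSO. Read: CellTiter-Glo luminescence after 30 min RT.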
The nature of test [9]: p53 small molecule agonists, cell-based qHTS assay (AID 1963582; active means well fitted activation curve with a large enough effect in the signal ratio in the repeat runs, not every such curve was filed as active; the % refers to the signal ratio). The gist of the method: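 Quantitative HTS in p53RE-bla cells: after a 5 h settling period, compounds delivered in DMSO were left on cells for 16 h at 37 C, and reporter induction was measured as fluorescence following 2 h substrate loading.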
The target in test [10] is 5-hydroxytryptamine receptor 2A (Homo sapiens) (UniProt P28223). Description: 5-hydroxytryptamine receptor 2A (HTR2A) small molecule antagonists, cell-based qHTS assay (AID 1963586). Further: nearly all actives have a fitted effect of over 45% in size. The method in brief:
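Antagonist-mode intracellular calcium assay: DOI (4 nM) added after 5 min compound pre-incubation at room temperature to dye-loaded HTR2A-CHO cells. Fluorescence followed for 3 min, sampled every second.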

Test [11] shares this target. Description: 5-hydroxytryptamine receptor 2A (HTR2A) small molecule agonists, cell-based qHTS assay (AID 1963587). Further: nearly all actives have a fitted effect of over 30% in size. Further: potency means the concentration at half of the fitted maximal effect. The method in brief:
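Kinetic calcium-flux fluorescence (2 min, 1 sec intervals) after compound addition in agonist mode. HTR2A-CHO cells were cultured 18 h, then dye-loaded 1 h at 37 C.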

Test [12] deals with Muscarinic acetylcholine receptor M1 (Homo sapiens) (UniProt P11229). Description: Cholinergic receptor muscarinic 1 (CHRM1) small molecule antagonists, cell-based qHTS assay (AID 1963588). Further: nearly all actives have a fitted effect of over 40% in size. The method in brief:
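CHRM1-CHO calcium-flux assay, antagonist mode. Cells were seeded 18 h, dye-loaded 1 h at 37 C and given compound for 5 min at RT, then acetylcholine was added at 50nM. FDSS fluorescence was read 3 min; 15 concentrations, three runs.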

The target is the same in test [13]. Description: Cholinergic receptor muscarinic 1 (CHRM1) small molecule agonists, cell-based qHTS assay (AID 1963589). Further: nearly all actives have a fitted effect of over 35% in size. The gist of the method: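 Agonist-mode qHTS in CHO cells stably carrying human muscarinic M1. Intracellular calcium is tracked by fluorescence every second after compound transfer; each compound runs at 15 concentrations in three independent runs.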

A short description of test [14]: cAMP Responsive Elements (CRE) small molecule agonists, cell-based qHTS assay (AID 1963590). The method in brief:
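Agonist mode qHTS in CRE-bla HEK 293T cells: compounds dosed from DMSO for 3 h at 37 C/5% CO2, followed by LiveBLAzer B/G FRET substrate for 2 h at room temperature.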

The nature of test [15]: cAMP Responsive Elements (CRE) small molecule antagonists, cell-based qHTS assay (AID 1963591; active means well fitted inhibition curve with a large enough effect in the signal ratio in the repeat runs, not every such curve was filed as active; the % refers to the signal ratio). The method in brief:
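Antagonist mode: test compounds are co-incubated with the adenylyl cyclase activator NKH477 (0.25 uM final) on CRE-bla HEK293T cells for 3 h at 37 °C, followed by LiveBLAzer substrate loading.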

Test [16] concerns the target Beta-2 adrenergic receptor (Homo sapiens) (UniProt P07550). The test is described as follows: Adrenergic beta2 receptor (ADRB2) small molecule antagonists, cell-based qHTS assay (AID 1963592). Further: series mostly up to about 92 µM; nearly all actives have a fitted effect of over 50% in size. The gist of the method: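 Cells (CHO, stable ADRB2 overexpression) incubated 18-20hr at 37C; compounds added from DMSO; agonist mix (1nM isoproterenol, 100uM IBMX, 25uM Ro-20-1724) added; 0.5hr RT; d2-cAMP and anti-cAMP-cryptate added; 1hr RT; 665/615 nm read.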

For test [17], the target named is D(2) dopamine receptor (Homo sapiens) (UniProt P14416). Description: Dopamine D2 receptor (DRD2) small molecule agonists, cell-based qHTS assay (AID 1963594). Further: nearly all actives have a fitted effect of over 35% in size. The gist of the method:
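cAMP accumulation in DRD2-HEK293 cells measured by HTRF after 1 h detection; compounds added 10 min before NKH477 (200nM […]) forskolin-analogue stimulation, 30 min at room temperature, with Ro20-1724 present at 0.1 mM final.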

For test [18] the target is unchanged. Description: Dopamine D2 receptor (DRD2) small molecule antagonists, cell-based qHTS assay (AID 1963595; active means well fitted inhibition curve with a large enough effect in the signal ratio in the repeat runs, with a control signal flat; the % refers to the signal ratio). The method in brief: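 HEK293 cells stably expressing DRD2, preincubated with 0.1 mM Ro20-1724 and compounds 10 min, were stimulated with 200 nM NKH477 plus 12 nM quinpirole for 30 min at room temperature; cAMP measured by HTRF (665/620 nm).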
Test [19] is described as follows: p53 small molecule agonists, cell-based qHTS assay with human liver microsomes (AID 1963577). The gist of the method:
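p53RE-bla reporter cells were pre-incubated 5 h at 37 C, then treated with compounds plus human liver microsomes (0.5 mg/mL final) and NADPH (0.5 mg/mL final) for 16 h at 37 C. Beta-lactamase activity was read by LiveBLAzer fluorescence after 2 h at room temperature.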

Test [20] addresses Beta-2 adrenergic receptor (Homo sapiens) (UniProt P07550). The test is described as follows: Adrenergic beta2 receptor (ADRB2) small molecule agonists, cell-based qHTS assay (AID 1963593).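 Further: CHO cells stably overexpressing human ADRB2.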 The method in brief:
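CHO cells stably over-expressing ADRB2 were plated overnight at 37C, then dosed with compounds plus a stimulation mix containing 100uM IBMX and 25uM Ro-20-1724 for 0.5hr at room temperature. cAMP was measured by HTRF competition, 1hr.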

Chain of D(2) dopamine receptor (Homo sapiens) (P14416 whole entry, looked up): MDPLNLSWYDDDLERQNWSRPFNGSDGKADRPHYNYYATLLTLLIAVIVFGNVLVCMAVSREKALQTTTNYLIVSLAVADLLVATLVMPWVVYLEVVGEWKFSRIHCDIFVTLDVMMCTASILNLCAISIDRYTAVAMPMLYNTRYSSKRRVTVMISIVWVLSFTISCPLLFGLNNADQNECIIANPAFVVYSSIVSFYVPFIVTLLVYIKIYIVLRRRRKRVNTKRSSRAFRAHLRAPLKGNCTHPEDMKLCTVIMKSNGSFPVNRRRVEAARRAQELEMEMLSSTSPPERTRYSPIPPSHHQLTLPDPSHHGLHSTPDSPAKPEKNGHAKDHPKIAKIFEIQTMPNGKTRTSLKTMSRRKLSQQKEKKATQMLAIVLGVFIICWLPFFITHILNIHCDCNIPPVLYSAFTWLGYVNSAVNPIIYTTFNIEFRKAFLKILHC
Chain of Muscarinic acetylcholine receptor M1 (Homo sapiens) (P11229 whole entry, looked up): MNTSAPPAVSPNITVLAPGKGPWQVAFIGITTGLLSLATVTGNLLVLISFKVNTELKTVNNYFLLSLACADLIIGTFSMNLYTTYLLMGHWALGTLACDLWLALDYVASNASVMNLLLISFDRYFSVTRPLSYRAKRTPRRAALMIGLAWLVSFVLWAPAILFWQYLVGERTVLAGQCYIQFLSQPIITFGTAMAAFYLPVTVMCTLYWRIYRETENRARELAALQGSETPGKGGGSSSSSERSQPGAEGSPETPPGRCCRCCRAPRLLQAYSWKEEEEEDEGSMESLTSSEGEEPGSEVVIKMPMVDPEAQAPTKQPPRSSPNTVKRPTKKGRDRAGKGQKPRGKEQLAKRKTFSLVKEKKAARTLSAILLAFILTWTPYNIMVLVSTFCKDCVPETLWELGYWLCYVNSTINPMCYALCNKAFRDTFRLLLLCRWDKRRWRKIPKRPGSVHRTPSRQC
Chain of 5-hydroxytryptamine receptor 2A (Homo sapiens) (P28223 whole entry, looked up): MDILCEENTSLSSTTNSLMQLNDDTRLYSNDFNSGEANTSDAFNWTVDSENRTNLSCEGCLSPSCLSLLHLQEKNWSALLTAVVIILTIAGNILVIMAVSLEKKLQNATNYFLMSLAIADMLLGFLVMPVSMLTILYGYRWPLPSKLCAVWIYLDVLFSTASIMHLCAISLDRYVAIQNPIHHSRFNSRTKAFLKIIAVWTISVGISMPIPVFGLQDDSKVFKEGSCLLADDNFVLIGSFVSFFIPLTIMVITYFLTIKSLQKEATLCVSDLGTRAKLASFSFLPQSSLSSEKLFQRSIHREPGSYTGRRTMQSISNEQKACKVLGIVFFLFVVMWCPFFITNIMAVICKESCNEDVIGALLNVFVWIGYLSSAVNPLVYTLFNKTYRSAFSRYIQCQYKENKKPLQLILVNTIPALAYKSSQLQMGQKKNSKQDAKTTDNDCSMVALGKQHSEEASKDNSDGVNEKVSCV
Chain of KiSS-1 receptor (Homo sapiens) (Q969F8 whole entry, looked up): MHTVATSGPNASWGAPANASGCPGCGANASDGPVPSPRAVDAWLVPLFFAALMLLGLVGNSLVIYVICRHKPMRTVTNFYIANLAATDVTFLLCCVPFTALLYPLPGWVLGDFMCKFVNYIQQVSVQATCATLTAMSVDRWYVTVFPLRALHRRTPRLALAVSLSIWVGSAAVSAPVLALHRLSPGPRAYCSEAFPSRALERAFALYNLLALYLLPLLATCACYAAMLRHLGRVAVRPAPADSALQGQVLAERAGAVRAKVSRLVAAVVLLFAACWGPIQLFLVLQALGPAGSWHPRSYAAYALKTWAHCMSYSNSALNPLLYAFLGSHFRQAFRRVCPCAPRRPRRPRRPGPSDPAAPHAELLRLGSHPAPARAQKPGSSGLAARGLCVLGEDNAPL
Chain of Gonadotropin-releasing hormone receptor (Homo sapiens) (P30968 whole entry, looked up): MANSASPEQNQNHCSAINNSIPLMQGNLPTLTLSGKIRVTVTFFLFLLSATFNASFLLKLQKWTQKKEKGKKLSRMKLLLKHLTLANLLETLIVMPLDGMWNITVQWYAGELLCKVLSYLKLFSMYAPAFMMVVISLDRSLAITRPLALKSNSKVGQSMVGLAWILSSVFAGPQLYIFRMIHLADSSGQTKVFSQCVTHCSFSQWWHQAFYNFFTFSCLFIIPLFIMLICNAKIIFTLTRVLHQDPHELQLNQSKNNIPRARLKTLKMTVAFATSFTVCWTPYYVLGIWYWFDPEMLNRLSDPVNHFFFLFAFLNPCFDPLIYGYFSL
Chain of Beta-2 adrenergic receptor (Homo sapiens) (P07550 whole entry, looked up): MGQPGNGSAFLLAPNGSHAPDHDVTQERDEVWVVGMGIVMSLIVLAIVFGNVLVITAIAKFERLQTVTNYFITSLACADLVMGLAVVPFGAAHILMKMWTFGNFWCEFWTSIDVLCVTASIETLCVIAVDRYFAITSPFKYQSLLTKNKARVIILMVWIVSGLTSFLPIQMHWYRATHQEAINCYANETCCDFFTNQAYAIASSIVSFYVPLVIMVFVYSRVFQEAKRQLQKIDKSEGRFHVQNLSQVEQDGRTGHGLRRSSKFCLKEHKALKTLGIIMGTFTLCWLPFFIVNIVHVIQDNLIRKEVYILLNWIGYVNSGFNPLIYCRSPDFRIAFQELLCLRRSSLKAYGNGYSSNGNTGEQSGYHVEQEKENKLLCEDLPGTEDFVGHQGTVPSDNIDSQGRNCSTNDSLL

Take `O=C=NC1CCCCC1`: the Potency entry in [1], in test [2], in test [3], in [4], in test [5] and in test [6] was “inactive” each time. The Potency entry in [7], in test [8], in test [9], in test [10], in test [11] and in test [12] was “inactive” throughout. Besides, the Potency entry in [13], in [14], in test [15], in test [16], in test [17] and in [18] was “inactive” each time.
`CN=C=S`: the Potency result in test [1], in test [2], in [3], in test [4], in [19] and in test [5] was “inactive” throughout. In addition, the Potency result in [6], in [8], in [9], in test [10], in test [12] and in [13] was “inactive” in each case. Further, the Potency entry in [14], in [15], in [16], in test [20] and in test [17] was “inactive” in each case. Besides, the Potency in test [11] was 44 µM (active) and inactive.
Consider `CNc1cnn(-c2cccc(C(F)(F)F)c2)c(=O)c1Cl`, for which the Potency entry in [1], in [2], in test [3], in test [4], in test [19] and in [5] was “inactive” throughout. Further, the Potency result in test [6], in [9], in test [11], in test [12], in test [13] and in test [14] was “inactive” each time. Moreover, the Potency entry in test [15], in test [16], in [20] and in test [17] was “inactive” each time.
On to `c1ccc2c(c1)-c1cccc3cccc-2c13`, for which the Potency entry in test [1], in test [2], in test [3], in test [4], in test [19] and in test [6] was “inactive” in each case. In addition, the Potency entry in [8], in test [9], in [10], in test [11], in [12] and in [13] was “inactive” each time. Besides, the Potency result in [14], in [15], in test [16], in [17] and in test [18] was “inactive” in each case.
For the compound `Nc1ccc(Cl)cc1`, the Potency result in [1], in [2], in test [3], in [4], in [19] and in test [5] was “inactive” throughout. Also, the Potency result in test [7], in [8], in test [11], in test [12], in test [13] and in [14] was “inactive” in each case. The Potency entry in [15], in test [16], in [20], in test [17] and in [18] was “inactive” throughout.
In the case of `Cc1ccc([N+](=O)[O-])cc1`, the Potency result in test [1], in test [2], in [3], in [4], in [19] and in test [5] was “inactive” in each case. In addition, the Potency entry in test [6], in test [8], in test [10], in test [11], in [12] and in test [13] was “inactive” in each case. Further, the Potency entry in [14], in [15], in [16], in test [17] and in test [18] was “inactive” in each case.
With `O=[N+]([O-])O`, the Potency entry in [1], in test [2], in [3], in test [4], in test [6] and in test [7] was “inactive” each time. Also, the Potency entry in test [8], in [10], in test [11], in test [12], in [13] and in test [14] was “inactive” throughout. Besides, the Potency entry in test [15], in test [16], in test [20], in [17] and in test [18] was “inactive” in each case.
As to `Cc1ccc(OP(=O)(Oc2ccc(C)cc2)Oc2ccc(C)cc2)cc1`, the Potency result in test [1], in test [2], in test [3], in test [4], in test [19] and in test [6] was “inactive” each time. The Potency result in test [9], in [10], in [11], in [12], in [13] and in [14] was “inactive” each time. Further, the Potency result in [15], in [16], in test [20], in test [17] and in test [18] was “inactive” in each case.
